From PubChem BioAssay
This is a sample that favours compounds with a hit; in the whole collection about 3.5% have one here.
DNMT1 block: blocks human DNA methyltransferase DNMT1; P26358; inhibition (reported as % activation of signal), % at 10 µM; actives 0.83% (n = 360,000); DNMT1 molecular beacon, Hinp1I cleavage, fluorescence; in the data active means inhibition above about 50%
LEDGF integ inh: blocks HIV-1 LEDGF/p75-dependent DNA integration; TR-FRET IN-LEDGF/p75 DNA integration, Eu/Cy5; inhibition, % at 3.7 µM; actives 0.64% (n = 370,000);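 active means inhibition above the screen-wide mean plus 3 SD, cut at about 13% in these data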;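 further: signal is the Cy5 over europium emission ratio at 671 and 618 nm; 0% = plate median of compound wells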
MBD2 inh: MBD2-methylated oligo binding inhibition. TR-FRET, MBD2 binding to methylated oligonucleotide. inhibition, % at 4.4 µM. actives 0.31% (n = 370,000). AID 686964; in the data active means inhibition above about 13%
Target sequence (Q9UBB5 whole entry, looked up): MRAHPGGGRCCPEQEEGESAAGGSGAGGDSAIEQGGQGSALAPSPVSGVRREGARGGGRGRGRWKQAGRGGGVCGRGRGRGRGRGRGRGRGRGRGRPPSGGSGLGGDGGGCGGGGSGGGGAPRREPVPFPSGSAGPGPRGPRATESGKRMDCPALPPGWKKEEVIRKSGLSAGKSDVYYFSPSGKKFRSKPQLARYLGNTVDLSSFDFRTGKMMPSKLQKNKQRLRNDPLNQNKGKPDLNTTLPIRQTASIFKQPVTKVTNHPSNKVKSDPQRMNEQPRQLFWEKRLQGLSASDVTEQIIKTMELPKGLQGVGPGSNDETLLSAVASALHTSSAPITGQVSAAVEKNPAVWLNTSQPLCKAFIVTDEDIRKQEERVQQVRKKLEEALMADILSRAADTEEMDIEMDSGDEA
UHRF1 MBD2 ctr: human UHRF1 methylated DNA binding inhibitors. Q96T88. UHRF1 binding to methylated oligo, TR-FRET. inhibition, % at 4.4 µM. actives 0.75% (n = 370,000); in the data active means inhibition above about 21%;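 further: UHRF1 SRA domain binding a hemimethylated CpG hairpin DNA probe; 0% = median of test compound wells and 100% = reference inhibitor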
PG9 Ab binder: small molecules binding HIV-1 gp120 antibody PG9. TR-FRET gp120-PG9 antibody binding. inhibition, % at 6.7 µM. actives 0.43% (n = 360,000). AID 624416; in the data active means inhibition above about 8.5%
rCAG RNA binder: r(CAG) repeat RNA binding; TO-PRO-1 dye displacement fluorescence; inhibition, % at 3 µM; actives 1.3% (n = 370,000); AID 651821;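 active means inhibition above the plate cutoff, the mean of all test compounds on that plate plus 3 SD, cut at about 35% in these data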;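 further: 0% = DMSO alone and 100% = 100 µM mitoxantrone as full dye displacement; higher means more dye released from RNA so lower well fluorescence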
DNMT1 interf DR: shows spectral interference in the DNMT1 beacon assay; shares compounds with DNMT1 block; IC50, µM; AID 602382; 200 tested, under 10 active; molecular beacon fluorescence, spectral interference counter-screen; call rule not given here
DNMT1 inh conf: confirmation of human DNMT1 inhibitors | shares compounds with DNMT1 block | DNMT1 molecular beacon HinP1I cleavage, fluorescence | inhibition, % at 10 µM | actives 8% (n = 2,300);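 active means average inhibition of at least 30% in the single-concentration confirmation test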
Beacon interf: beacon fluorescence artifact counter-screen; shares compounds with DNMT1 block; DNMT1 molecular beacon spectral interference counterscreen, fluorescence 485/520; activation (fluorescence interference), % at 10 µM; actives 1% (n = 2,300); AID 602387;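 active means activation of at least 30% at 10 µM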;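 further: DNMT1 catalytic domain with a HinP1I cleavage step and a FAM/dabcyl DNA beacon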
PG9 binder conf: PG9 antibody binding, confirmed. shares compounds with PG9 Ab binder. TR-FRET PG9 antibody binding, biochemical. inhibition, % at 6.7 µM. actives 90% (n = 1,500); in the data active means inhibition above about 9%
PGV04 Ab binding: binds control antibody PGV04 in PG9 binder counter-screen. shares compounds with PG9 Ab binder. TR-FRET PGV04 antibody-gp120 binding, biochemical. inhibition, % at 6.7 µM. actives 95% (n = 1,500); in the data active means inhibition above about 9.5%
rCAG bind conf: r(CAG) RNA repeat binding, confirmation | shares compounds with rCAG RNA binder | TO-PRO-1 dye displacement fluorescence | actives 70% (n = 4,300) | inhibition, % at 3 µM;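 active means inhibition above a per-plate cutoff, the mean inhibition of sample wells plus 3 SD, cut at about 35% in these data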;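 further: loss of TO-PRO-1 fluorescence as compound displaces dye from 1x1 AA loop RNA; 0% = DMSO only wells and 100% = 100 µM mitoxantrone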
DNA CAG counter: DNA CAG dye complex inhibition counter-screen; inhibition, % at 3 µM; shares compounds with rCAG RNA binder; d(CAG) DNA oligo TO-PRO-1 dye displacement, fluorescence; AID 652068; actives 94% (n = 4,300);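 active means inhibition above its plate's cutoff, the mean test-well inhibition plus 3 SD, cut at about 4.8% in these data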;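 further: 0% = DNA dye mix with DMSO and 100% = 100 µM mitoxantrone; hits displace the dye from DNA and so lower well fluorescence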
UHRF1 DNA bind: inhibits human UHRF1 binding to methylated oligonucleotide, MBD2 counter-screen; shares compounds with MBD2 inh; TR-FRET; inhibition, % at 4.4 µM; actives 25% (n = 1,000); in the data active means inhibition above about 21%;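 further: UHRF1 SRA domain binding a labeled hemimethylated CpG hairpin DNA; 0% = vehicle only and 100% = reference inhibitor with vehicle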
MBD2 confirm: confirmation of human MBD2-DBD methylated oligonucleotide binding inhibitors. shares compounds with MBD2 inh. actives 26% (n = 1,000). TR-FRET MBD2-DBD binding to methylated oligonucleotide. inhibition, % at 4.4 µM. AID 720531
IN multimer up: counter-screen for LEDGF/p75 integration inhibitors: HIV-1 integrase multimerization activators | AID 1053131 | actives 17% (n = 2,000) | activation, % at 7.7 µM | TR-FRET HIV-1 integrase multimerization, biochemical | shares compounds with LEDGF integ inh; in the data active means activation above about 8.9%
TR-FRET interf: TR-FRET optical interference, LEDGF/p75 integration counter-screen; shares compounds with LEDGF integ inh; TR-FRET optical interference counterscreen, HIV-1 IN multimerization; inhibition, % at 7.7 µM; 2,000 tested, under 10 active;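 active means inhibition above the mean over all tested compounds plus 3 SD, which no compound reached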;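 further: 0% = integrase with antibodies and DMSO and 100% = antibodies without integrase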
IN-LEDGF confirm: LEDGF/p75-dependent HIV-1 integration inhibition, confirmation; shares compounds with LEDGF integ inh; AID 1053136; actives 36% (n = 2,000); inhibition, % at 3.7 µM; TR-FRET LEDGF/p75-dependent HIV-1 integration, biochemical
The depositor's hits bear a star; · = not tested or not shown; ! = a repeat was not active. Unless noted, no stated cut-off is given here; in the data, active means inhibition above about 14%; inactive means the rest.

SMILES	DNMT1 block	LEDGF integ inh	MBD2 inh	UHRF1 MBD2 ctr	PG9 Ab binder	rCAG RNA binder	DNMT1 inh conf	Beacon interf	IN multimer up	TR-FRET interf	IN-LEDGF confirm	others
CC(=O)C(=Cc1ccc(C(=O)O)cc1)C(C)=O	9.1	-1.2	3.0	1.4	0.9	0.2	·	·	·	·	·
O=C(O)Cc1c[nH]c2cccc(O)c12	74.3*	73.0*	55.1*	94.6*	-2.8	45.9*	36.5*	-1.7	54.6*	-274.9	39.1*	DNMT1 interf DR=>99;rCAG bind conf=28.9;DNA CAG counter=12.6*;UHRF1 DNA bind=40.2*;MBD2 confirm=16.0*
COC(=O)C1=C(C)N(Cc2ccccc2)C(=O)N[C@H]1c1cccc(F)c1	-0.1	-3.5	-1.7	5.3	1.0	1.0	·	·	·	·	·
O=C(O)Cn1c(O)c(C=Nc2ccccc2)sc1=S	-2.1	0.5	-10.0	-3.8	-5.1	-1.3	·	·	·	·	·
CN(C(=O)[C@@H]1CC=C[C@@H]2CCN(C3CCCCC3)C(=O)[C@@H]21)c1ccccc1	·	1.1	-0.9	-2.6	·	·	·	·	·	·	·
Brc1ccc(-c2nn3c(-c4ccco4)nnc3s2)o1	84.1*	14.8*	5.9	22.1*	16.2*	19.2	2.6	3.6	9.3*	-47.0	29.8*	PG9 binder conf=20.0*;PGV04 Ab binding=37.3*
C/C=C/C=C/C(=O)[C@@H]1[C@@H]([C@]2(C)OC(=O)C(C)=C2O)[C@H]2/C(=C(O)/C=C/C=C/C)C(=O)[C@]1(C)C(=O)C2(C)O (stereo partly specified)	84.9*	45.4*	12.7	48.5*	-1.9	29.8	61.3*	0.5	4.6	-23.1	77.7*	DNMT1 interf DR=>99
COC(=O)[C@H]1[C@H](c2ccccc2)[C@H](C(=O)OC)O[C@H]1c1ccccc1	-2.8	3.7	0.2	1.8	-1.6	-1.5	·	·	·	·	·
C=C(C)C(=O)Nc1cccc(C2=NOC3(C2)C[C@@H](C(N)=O)N(C(=O)C2(C)CC2)C3)c1 (stereo partly specified)	105.8*	35.8*	54.6*	91.5*	1.2	7.5	102.7*	3.7	93.4*	-334.1	60.1*	DNMT1 interf DR=>99;UHRF1 DNA bind=94.0*;MBD2 confirm=79.1*
O=C(CCc1n[nH]c(=O)[nH]c1=O)N/N=C/c1ccco1	51.1*	15.2*	4.5	8.4	-3.7	1.4	2.4	7.2	-0.8	3.9	5.4
O=C(Nc1cc2c(oc1=O)CCCC2=O)c1ccc(Cl)cc1	96.7*	17.1*	15.7*	41.1*	-2.0	12.1	16.1	-2.4	7.2	-25.8	22.5*	UHRF1 DNA bind=29.5*;MBD2 confirm=15.6*
CC1(C)CC(NCCN2CCN(C3=CC(=C(C#N)C#N)CC(C)(C)C3)CC2)=CC(=C(C#N)C#N)C1	-14.8	1.4	-1.3	-0.6	0.5	0.1	·	·	·	·	·
CCS(=O)(=O)C1=NN2C(=N)/C(=C\c3ccc(SCc4ccco4)o3)C(=O)N=C2S1	99.3*	42.5*	5.7	38.3*	-3.3	84.5*	50.5*	0.8	14.8*	-53.2	53.2*	DNMT1 interf DR=>99;rCAG bind conf=88.8*;DNA CAG counter=70.4*
CN(C)c1ccc(-c2nnc(-c3cccs3)o2)cc1	0.1	-0.7	3.1	-1.1	4.5	-2.9	·	·	·	·	·
CN1CCN(S(=O)(=O)c2cccc(C(=O)N(C)C(c3ccccc3)c3ccccc3)c2)CC1	-2.9	4.4	-5.4	-0.7	0.3	-7.8	·	·	·	·	·
O=C(NCCc1ccccc1)OCc1cn(Cc2ccccc2F)nn1	·	3.3	-0.3	2.2	·	0.9	·	·	·	·	·
Nc1ccc2ccc(O)cc2c1	3.1	1.3	-0.8	1.1	-0.9	24.1	·	·	·	·	·
Cc1cc(=O)[nH]c(SCC(=O)NCc2ccco2)n1	56.5*	19.9*	3.3	8.1	0.6	6.8	1.1	2.8	-1.2	5.9	20.9*
O=C(Nc1ccccc1)c1ccc2nc(-c3ccco3)c(-c3ccco3)nc2c1	83.2*	16.6*	2.1	6.0	1.5	74.4*	4.1	3.7	3.9	-19.6	42.7*
C=C(C)C(=O)Nc1cccc(C2=NOC3(C2)C[C@@H](C(N)=O)N(C(=O)C(=C)C)C3)c1 (stereo partly specified)	103.2*	15.5*	35.1*	73.6*	-3.0	0.5	59.6*	3.2	17.4*	-87.8	30.0*	DNMT1 interf DR=>99;UHRF1 DNA bind=72.8*;MBD2 confirm=41.8*
CC(C)OC(=O)N(C)C[C@@H]1OCc2cnnn2CCCC(=O)N([C@@H](C)CO)C[C@H]1C	2.3	-3.6	-4.9	11.8	-0.2	0.3	·	·	·	·	·
CCOc1ccc(S(=O)(=O)Nc2ccccc2SC)cc1	-5.8	1.5	-2.2	10.1	-2.4	2.0	·	·	·	·	·
Cc1cccc(NC(=O)CSc2ncnc3sc(C)c(C)c23)n1	-0.6	2.7	-3.4	0.8	1.2	4.5	·	·	·	·	·
COc1cccc(-c2ccc(C#N)c(=O)[nH]2)c1	2.8	-0.3	-7.6	-1.5	0.4	-4.3	·	·	·	·	·
O=S(=O)(CC1NCc2ccccc21)NCCc1ccccc1 (stereo unspecified)	·	2.3	-3.7	-9.1	·	5.7	·	·	·	·	·
O=C(O)c1cc(-c2ccco2)nn1-c1cccc(Cl)c1	105.4*	14.9*	5.8	28.4*	0.4	24.7	7.4	-1.9	0.8	-4.1	11.2
